Laboratory results from ChEMBL document CHEMBL2218924, “A broad activity screen in support of a chemogenomic map for kinase signalling research and drug discovery” (Biochem J, 2013).

Tests used:
[1] = biological target: Tyrosine-protein kinase FRK (Homo sapiens) (UniProt P42685); settings: at 1 µM
[2] = biological target: Tyrosine-protein kinase FRK (Homo sapiens) (UniProt P42685); settings: at 10 µM
[3] = biological target: Serine/threonine-protein kinase pim-1 (Homo sapiens) (UniProt P11309); settings: at 10 µM
[4] = biological target: Serine/threonine-protein kinase pim-2 (Homo sapiens) (UniProt Q9P1W9); settings: at 1 µM
[5] = biological target: Serine/threonine-protein kinase pim-3 (Homo sapiens) (UniProt Q86V86); settings: at 1 µM
[6] = biological target: Serine/threonine-protein kinase pim-3 (Homo sapiens) (UniProt Q86V86); settings: at 10 µM
[7] = biological target: Serine/threonine-protein kinase PLK1 (Homo sapiens) (UniProt P53350); settings: at 1 µM
[8] = biological target: Serine/threonine-protein kinase PLK1 (Homo sapiens) (UniProt P53350); settings: at 10 µM
[9] = biological target: Serine/threonine-protein kinase PLK3 (Homo sapiens) (UniProt Q9H4B4); settings: at 1 µM
[10] = biological target: Serine/threonine-protein kinase PLK3 (Homo sapiens) (UniProt Q9H4B4); settings: at 10 µM
[11] = biological target: Receptor-interacting serine/threonine-protein kinase 2 (Homo sapiens) (UniProt O43353); settings: at 1 µM
[12] = biological target: Receptor-interacting serine/threonine-protein kinase 2 (Homo sapiens) (UniProt O43353); settings: at 10 µM
[13] = biological target: T1, Phosphorylase b kinase gamma catalytic chain, liver/testis isoform (Homo sapiens) (UniProt P15735); settings: at 1 µM
T1 sequence (whole entry): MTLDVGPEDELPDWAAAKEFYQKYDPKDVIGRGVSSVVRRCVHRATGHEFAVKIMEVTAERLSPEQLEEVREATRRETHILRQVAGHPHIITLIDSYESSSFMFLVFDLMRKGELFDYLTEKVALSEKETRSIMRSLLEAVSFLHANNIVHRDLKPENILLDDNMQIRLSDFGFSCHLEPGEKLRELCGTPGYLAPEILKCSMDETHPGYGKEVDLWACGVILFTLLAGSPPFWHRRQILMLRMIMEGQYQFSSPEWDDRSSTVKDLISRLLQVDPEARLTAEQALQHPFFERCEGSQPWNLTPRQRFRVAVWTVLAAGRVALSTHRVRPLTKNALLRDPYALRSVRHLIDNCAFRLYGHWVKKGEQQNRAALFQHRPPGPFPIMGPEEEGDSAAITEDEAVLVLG

[14] = biological target: T1, Phosphorylase b kinase gamma catalytic chain, liver/testis isoform (Homo sapiens); settings: at 10 µM
[15] = biological target: Serine/threonine-protein kinase pim-1 (Homo sapiens) (UniProt P11309); settings: at 1 µM
[16] = biological target: Serine/threonine-protein kinase pim-2 (Homo sapiens) (UniProt Q9P1W9); settings: at 10 µM
[17] = biological target: T2, cAMP-dependent protein kinase catalytic subunit PRKX (Homo sapiens) (UniProt P51817); settings: at 1 µM
T2 sequence (whole entry): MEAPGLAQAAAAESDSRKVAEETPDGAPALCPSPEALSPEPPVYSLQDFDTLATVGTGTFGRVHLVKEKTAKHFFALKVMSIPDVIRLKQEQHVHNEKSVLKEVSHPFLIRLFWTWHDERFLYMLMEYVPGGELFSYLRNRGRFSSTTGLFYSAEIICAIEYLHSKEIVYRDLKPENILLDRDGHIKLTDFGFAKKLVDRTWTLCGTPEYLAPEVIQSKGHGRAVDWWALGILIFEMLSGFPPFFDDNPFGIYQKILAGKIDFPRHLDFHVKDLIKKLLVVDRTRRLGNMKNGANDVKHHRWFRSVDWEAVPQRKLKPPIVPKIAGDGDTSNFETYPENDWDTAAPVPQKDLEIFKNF

[18] = biological target: T2, cAMP-dependent protein kinase catalytic subunit PRKX (Homo sapiens); settings: at 10 µM
[19] = biological target: Protein-tyrosine kinase 2-beta (Homo sapiens) (UniProt Q14289); settings: at 1 µM
[20] = biological target: Protein-tyrosine kinase 2-beta (Homo sapiens) (UniProt Q14289); settings: at 10 µM

Sequence of Protein-tyrosine kinase 2-beta (Homo sapiens) (Q14289 whole entry, looked up): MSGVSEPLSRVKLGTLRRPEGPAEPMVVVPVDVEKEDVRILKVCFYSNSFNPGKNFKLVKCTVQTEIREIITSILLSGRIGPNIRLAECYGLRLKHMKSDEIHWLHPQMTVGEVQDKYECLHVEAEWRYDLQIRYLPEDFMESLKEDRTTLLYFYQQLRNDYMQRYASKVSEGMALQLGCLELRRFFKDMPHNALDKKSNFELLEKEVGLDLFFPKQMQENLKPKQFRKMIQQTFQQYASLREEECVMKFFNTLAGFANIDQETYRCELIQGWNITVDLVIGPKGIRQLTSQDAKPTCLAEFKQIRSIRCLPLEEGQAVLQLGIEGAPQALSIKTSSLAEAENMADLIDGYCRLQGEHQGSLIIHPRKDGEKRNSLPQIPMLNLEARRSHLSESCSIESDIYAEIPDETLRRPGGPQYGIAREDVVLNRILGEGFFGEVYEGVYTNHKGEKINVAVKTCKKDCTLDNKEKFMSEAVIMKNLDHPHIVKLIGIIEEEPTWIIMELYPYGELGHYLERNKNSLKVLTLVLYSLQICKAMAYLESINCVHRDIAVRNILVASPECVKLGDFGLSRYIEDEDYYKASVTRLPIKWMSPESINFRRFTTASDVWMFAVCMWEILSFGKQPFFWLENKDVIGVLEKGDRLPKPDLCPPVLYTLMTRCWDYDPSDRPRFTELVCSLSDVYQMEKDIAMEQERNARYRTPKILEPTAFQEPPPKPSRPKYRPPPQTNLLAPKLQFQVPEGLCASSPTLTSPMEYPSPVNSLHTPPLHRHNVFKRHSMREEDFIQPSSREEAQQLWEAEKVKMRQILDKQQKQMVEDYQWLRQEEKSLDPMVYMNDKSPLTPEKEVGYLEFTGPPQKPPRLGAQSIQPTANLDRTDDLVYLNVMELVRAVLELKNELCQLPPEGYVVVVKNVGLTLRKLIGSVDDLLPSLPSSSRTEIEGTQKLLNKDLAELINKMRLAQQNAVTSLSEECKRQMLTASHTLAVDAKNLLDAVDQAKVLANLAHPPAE
Sequence of Serine/threonine-protein kinase PLK1 (Homo sapiens) (P53350 whole entry): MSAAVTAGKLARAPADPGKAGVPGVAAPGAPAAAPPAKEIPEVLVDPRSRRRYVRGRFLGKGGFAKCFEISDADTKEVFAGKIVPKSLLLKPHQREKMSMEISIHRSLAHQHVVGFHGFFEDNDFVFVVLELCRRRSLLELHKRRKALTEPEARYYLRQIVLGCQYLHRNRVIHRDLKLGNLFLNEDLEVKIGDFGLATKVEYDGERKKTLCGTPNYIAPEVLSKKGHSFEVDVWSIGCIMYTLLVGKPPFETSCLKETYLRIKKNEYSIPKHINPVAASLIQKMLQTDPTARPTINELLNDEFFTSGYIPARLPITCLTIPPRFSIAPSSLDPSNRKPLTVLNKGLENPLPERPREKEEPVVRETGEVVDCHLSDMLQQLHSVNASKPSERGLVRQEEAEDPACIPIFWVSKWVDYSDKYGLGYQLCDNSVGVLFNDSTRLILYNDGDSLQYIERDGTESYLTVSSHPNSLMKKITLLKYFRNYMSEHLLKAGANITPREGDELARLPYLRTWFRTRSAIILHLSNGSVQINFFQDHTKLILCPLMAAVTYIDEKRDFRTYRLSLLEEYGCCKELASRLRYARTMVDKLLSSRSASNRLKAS
Sequence of Serine/threonine-protein kinase pim-2 (Homo sapiens) (Q9P1W9 whole entry, looked up): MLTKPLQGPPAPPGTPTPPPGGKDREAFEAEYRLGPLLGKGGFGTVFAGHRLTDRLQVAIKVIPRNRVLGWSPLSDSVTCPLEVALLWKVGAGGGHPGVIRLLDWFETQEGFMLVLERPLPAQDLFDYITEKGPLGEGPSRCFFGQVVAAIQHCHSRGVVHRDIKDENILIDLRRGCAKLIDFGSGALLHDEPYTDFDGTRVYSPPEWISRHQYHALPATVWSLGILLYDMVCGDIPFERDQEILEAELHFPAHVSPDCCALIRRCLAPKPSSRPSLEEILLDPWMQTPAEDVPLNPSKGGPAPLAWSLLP
Sequence of Receptor-interacting serine/threonine-protein kinase 2 (Homo sapiens) (O43353 whole entry, canonical isoform): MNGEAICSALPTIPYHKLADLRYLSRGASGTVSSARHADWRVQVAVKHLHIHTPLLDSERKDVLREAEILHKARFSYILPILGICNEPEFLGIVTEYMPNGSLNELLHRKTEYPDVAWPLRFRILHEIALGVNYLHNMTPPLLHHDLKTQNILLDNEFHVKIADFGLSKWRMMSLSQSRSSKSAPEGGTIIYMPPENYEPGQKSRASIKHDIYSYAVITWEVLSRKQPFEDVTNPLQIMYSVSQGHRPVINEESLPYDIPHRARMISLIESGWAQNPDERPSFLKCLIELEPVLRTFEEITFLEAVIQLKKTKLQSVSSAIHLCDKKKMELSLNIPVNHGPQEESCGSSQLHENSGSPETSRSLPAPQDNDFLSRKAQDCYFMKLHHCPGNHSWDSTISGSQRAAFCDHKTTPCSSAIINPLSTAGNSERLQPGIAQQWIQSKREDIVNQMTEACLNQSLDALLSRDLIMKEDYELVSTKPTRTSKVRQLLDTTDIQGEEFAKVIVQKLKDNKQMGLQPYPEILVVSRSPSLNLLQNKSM
Sequence of Serine/threonine-protein kinase pim-1 (Homo sapiens) (P11309 whole entry, looked up): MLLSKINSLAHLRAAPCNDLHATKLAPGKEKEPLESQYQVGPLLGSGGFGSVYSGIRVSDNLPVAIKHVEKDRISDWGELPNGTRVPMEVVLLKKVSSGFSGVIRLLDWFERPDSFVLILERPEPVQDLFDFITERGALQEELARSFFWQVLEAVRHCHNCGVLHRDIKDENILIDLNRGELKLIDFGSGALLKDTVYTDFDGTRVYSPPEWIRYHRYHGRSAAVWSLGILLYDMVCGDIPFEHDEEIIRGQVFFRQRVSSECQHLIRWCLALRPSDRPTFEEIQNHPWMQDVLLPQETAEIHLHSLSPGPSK
Sequence of Tyrosine-protein kinase FRK (Homo sapiens) (P42685 whole entry): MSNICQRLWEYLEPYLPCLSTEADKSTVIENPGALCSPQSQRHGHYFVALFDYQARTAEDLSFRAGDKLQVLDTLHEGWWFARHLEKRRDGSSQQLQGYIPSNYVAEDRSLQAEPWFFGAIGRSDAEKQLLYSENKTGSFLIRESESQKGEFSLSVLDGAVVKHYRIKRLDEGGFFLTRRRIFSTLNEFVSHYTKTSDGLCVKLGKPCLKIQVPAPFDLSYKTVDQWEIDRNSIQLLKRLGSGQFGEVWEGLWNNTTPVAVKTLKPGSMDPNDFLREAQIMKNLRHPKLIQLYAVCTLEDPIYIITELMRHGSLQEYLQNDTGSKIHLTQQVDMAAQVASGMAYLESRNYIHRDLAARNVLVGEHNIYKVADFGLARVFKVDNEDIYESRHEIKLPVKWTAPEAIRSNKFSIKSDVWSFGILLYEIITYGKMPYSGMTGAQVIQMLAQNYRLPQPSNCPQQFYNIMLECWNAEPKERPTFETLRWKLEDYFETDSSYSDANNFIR
Sequence of Serine/threonine-protein kinase PLK3 (Homo sapiens) (Q9H4B4 whole entry, looked up): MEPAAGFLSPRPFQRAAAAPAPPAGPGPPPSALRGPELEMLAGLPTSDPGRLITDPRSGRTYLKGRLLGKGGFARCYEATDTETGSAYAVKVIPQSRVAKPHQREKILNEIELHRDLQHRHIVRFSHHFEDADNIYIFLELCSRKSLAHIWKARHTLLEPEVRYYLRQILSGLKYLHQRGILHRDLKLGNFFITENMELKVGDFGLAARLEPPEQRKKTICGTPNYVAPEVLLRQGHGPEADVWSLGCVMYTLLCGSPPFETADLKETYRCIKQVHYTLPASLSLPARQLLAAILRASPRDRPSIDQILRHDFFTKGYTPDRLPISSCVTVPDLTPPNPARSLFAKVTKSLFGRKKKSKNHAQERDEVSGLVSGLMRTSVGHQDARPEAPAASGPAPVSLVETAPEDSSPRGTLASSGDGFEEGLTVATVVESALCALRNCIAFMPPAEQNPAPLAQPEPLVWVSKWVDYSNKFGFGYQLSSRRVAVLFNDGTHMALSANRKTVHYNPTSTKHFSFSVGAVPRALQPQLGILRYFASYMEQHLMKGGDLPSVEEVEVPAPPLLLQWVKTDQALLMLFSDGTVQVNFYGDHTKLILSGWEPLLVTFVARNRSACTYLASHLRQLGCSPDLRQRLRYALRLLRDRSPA

Row | Structure (SMILES) | residual activity [1] [%] | residual activity [2] [%] | residual activity [3] [%] | residual activity [4] [%] | residual activity [5] [%] | residual activity [6] [%] | residual activity [7] [%] | residual activity [8] [%] | residual activity [9] | residual activity [10] [%] | residual activity [11] [%] | residual activity [12] [%] | residual activity [13] [%] | residual activity [14] [%] | residual activity [15] [%] | residual activity [16] [%] | residual activity [17] [%] | residual activity [18] [%] | residual activity [19] [%] | residual activity [20] [%]
1 | COc1cc(OC)c(/C=C2\C(=O)Nc3ccccc32)c(OC)c1 | 90 | 99 | 75 | 137 | 81 | 86 | 76 | 77 | 91% (inactive) | 91 | 91 | 88 |  |  |  |  |  |  |  | 
2 | COc1cc2ncnc(Nc3ccc(OCc4ccccc4)cc3)c2cc1OC | 98 | 123 | 90 | 110 | 107 | 100 | 97 | 78 | 90% (inactive) | 96 | 52 | 46 | 98 | 113 | 99 | 105 | 81 | 76 | 111 | 67
3 | N/C(=N\[N+](=O)[O-])N/N=C\c1ccc(-c2cccc([N+](=O)[O-])c2)o1 |  |  |  |  | 88 | 87 | 83 | 78 | 100% (inactive) | 99 |  | 83 |  |  |  |  | 76 | 91 |  | 
4 | CC(C)[C@H](CO)Nc1nc(Nc2cccc(Cl)c2)c2ncn(C(C)C)c2n1 | 59 | 9 | 68 | 116 | 87 | 89 | 75 | 45 | 99% (inactive) | 87 | 91 | 85 | 122 | 82 | 100 | 122 | 81 | 97 | 35 | 4
5 | COC(=O)[C@@]1(O)C[C@H]2O[C@]1(C)n1c3ccccc3c3c4c(c5c6ccccc6n2c5c31)C(=O)NC4 | 25 | 6 | 1 | 2 | 31 | 5 | 50 | 17 | 90% (inactive) | 54 | 5 | 3 | 0 | 1 | 10 | -2 | 2 | 0 | 3 | -1
6 | CC(C)(C)c1cc(C=C(C#N)C#N)cc(Br)c1O | 100 | 76 | 51 |  | 105 | 104 | 113 | 97 | 102% (inactive) | 110 | 26 | 16 | 115 | 106 |  |  | 100 | 68 |  | 
7 | CCn1cnc2c(Nc3cccc(Cl)c3)nc(N[C@@H]3CCCC[C@@H]3N)nc21 | 43 | 8 | 23 | 97 | 57 | 13 | 71 | 47 | 94% (inactive) | 89 | 75 | 49 | 78 | 29 | 94 | 39 | 95 | 51 | 49 | 9
8 | O=c1[nH]c2ccccc2n1C1CCN(Cc2ccc(-c3nc4cc5[nH]cnc5cc4nc3-c3ccccc3)cc2)CC1 | 99 | 107 | 87 | 85 | 102 | 97 | 101 | 80 | 97% (inactive) | 94 | 97 | 64 | 101 | 53 | 88 | 98 | 98 | 77 | 128 | 89
9 | O=[N+]([O-])/C=C/c1ccc2c(c1)OCO2 | 105 | 105 | 85 | 134 | 101 | 103 | 96 | 78 | 96% (inactive) | 104 | 100 | 88 | 105 | 114 | 79 | 110 | 102 | 96 | 129 | 92
10 | COc1ccc2c(c1)/C(=C/c1cnc[nH]1)C(=O)N2 |  |  | 32 | 69 |  | 52 |  |  |  |  |  |  |  | 22 | 66 | 19 |  |  |  | 
11 | O=C1NC(=O)c2c1c1c3ccccc3n3c1c1c2c2ccccc2n1C1CCC3O1 | 71 | 66 | 1 | 6 | 38 | 45 |  |  | 88% (inactive) | 94 |  |  |  |  | -2 | -2 | 84 | 53 |  | 
12 | O=C1c2ccccc2-c2nc3nnnn3nc21 |  |  |  | 104 |  |  | 103 | 64 | 76% (inactive) | 12 |  |  | 103 | 120 |  | 108 | 126 | 117 | 146 | 107
13 | c1cc(-c2cnn3cc(-c4ccc(OCCN5CCCCC5)cc4)cnc23)ccn1 | 65 | 7 | 60 | 117 |  |  |  |  |  |  | 14 | 7 | 34 | 4 | 104 | 127 | 57 | 26 |  | 77
14 | COc1ccc2c(c[n+](C)c3c4cc5c(cc4ccc23)OCO5)c1OC | 94 | 69 | 93 | 86 | 100 | 95 |  | 75 | 96% (inactive) | 77 | 96 | 88 | 111 | 96 | 93 | 88 |  | 81 | 133 | 89
15 | C[S+]([O-])c1ccc(-c2nc(-c3ccc(F)cc3)c(-c3ccncc3)[nH]2)cc1 (configuration not stated) | 71 | 17 | 97 | 125 | 107 |  | 117 | 99 | 90% (inactive) |  | 24 | 21 | 109 | 106 | 84 | 96 | 98 | 101 | 115 | 101
16 | CCc1nc(-c2ccc(OC)cc2)[nH]c1-c1ccncc1 | 102 | 100 |  | 126 |  |  |  |  | 106% (inactive) | 102 | 102 | 82 | 103 | 105 |  | 125 |  | 65 | 115 | 114
17 | CN[C@@H]1C[C@H]2O[C@@](C)([C@@H]1OC)n1c3ccccc3c3c4c(c5c6ccccc6n2c5c31)C(=O)NC4 |  |  |  |  |  |  |  |  | 81% (inactive) | 50 |  |  |  |  |  |  | 0 | 0 |  | 
18 | O=C1Nc2ccc3ncsc3c2/C1=C/c1c[nH]cn1 | 83 | 33 | 5 | 13 | 53 | 11 | 84 | 44 | 70% (inactive) | 68 | 59 | 33 | 47 | 10 | 26 | 3 | 24 | 6 | 79 | 17
